Data reported in PubChem BioAssay.
For some assays here: Measured potencies and affinities stand elsewhere. Active and inactive are the calls of the source. Unless noted, no rule for the calls is given here.

Legend:
[1] = antimalarial activity against Dd2 strain (AID 2302;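 active = growth inhibition above 50% at the single 2 µM test dose, taken to imply half-maximal potency below 2 µM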;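 also: 0% = DMSO untreated growth and 100% = chloroquine plus artemisinin killed control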); details: P. falciparum Dd2 in RBCs, LDH growth readout, 72 h; at 2 µM; stronger effect = higher value
[2] = human hepatoma cell viability loss – ATP luminescence, cytotoxicity control for P. falciparum antimalarial project, primary screen (AID 2303;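 active = inhibition above 50%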;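 also: 0% = DMSO wells and 100% = digitonin-killed cells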); details: HepG2 viability, 24-48 h, at 10 µM, stronger effect = higher value
[3] = target: L-lactate dehydrogenase (Plasmodium falciparum (isolate CDC / Honduras)) (UniProt Q27743); test: PfLDH activity inhibition – cell lysate, 3D7 strain, counter-screen for P. falciparum growth inhibition project (AID 2304);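 also: 0% = vehicle and 100% = reference inhibitor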; details: P. falciparum 3D7 crude extract, LDH APAD/NBT absorbance; at 2 µM; stronger effect = higher value
[4] = inhibition of 3D7 malaria parasite growth – strain 3D7 (AID 2306);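 also: 0% = DMSO wells and 100% = chloroquine plus artemisinin control wells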; details: P. falciparum 3D7 erythrocytic growth, LDH absorbance, 72 h; at 2 µM; stronger effect = higher value
[5] = target: Calcium-dependent protein kinase 1 (Plasmodium falciparum (isolate 3D7)) (UniProt P62344); test: PfCDPK1 kinase inhibitors, biochemical, TCAMS library (AID 1159585; cut-off not given, nearly all actives have IC50 up to about 0.98 µM;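 also: inhibitors leave more ATP so luminescence rises with inhibition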); details: recombinant PfCDPK1, Kinase-Glo ATP depletion luminescence
[6] = target: Plasmodium falciparum protein kinase 6 (PK6, PF3D7_1337100) (UniProt Q8IDW1); test: PfPK6 kinase inhibitors, biochemical, TCAMS library (AID 1159586); details: recombinant PfPK6, Kinase-Glo ATP depletion luminescence
[7] = target: Protein kinase 7 (PK7), Plasmodium falciparum 3D7 (PF3D7_0213400) (UniProt Q7YTF7); test: inhibition of Plasmodium PK7 catalytic activity – biochemical, TCAMS antimalarial set, Kinase-Glo luminescence (AID 1159587); details: recombinant PfPK7, Kinase-Glo ATP depletion luminescence
[8] = target: Calcium-dependent protein kinase 4 (Plasmodium falciparum (isolate 3D7)) (UniProt Q8IBS5); test: PfCDPK4 kinase inhibitors, biochemical, TCAMS library (AID 1159588; cut-off not given, nearly all actives have IC50 up to about 0.91 µM); details: recombinant PfCDPK4, Kinase-Glo ATP depletion luminescence
Chain of Calcium-dependent protein kinase 4 (Plasmodium falciparum (isolate 3D7)) (Q8IBS5 whole entry, looked up): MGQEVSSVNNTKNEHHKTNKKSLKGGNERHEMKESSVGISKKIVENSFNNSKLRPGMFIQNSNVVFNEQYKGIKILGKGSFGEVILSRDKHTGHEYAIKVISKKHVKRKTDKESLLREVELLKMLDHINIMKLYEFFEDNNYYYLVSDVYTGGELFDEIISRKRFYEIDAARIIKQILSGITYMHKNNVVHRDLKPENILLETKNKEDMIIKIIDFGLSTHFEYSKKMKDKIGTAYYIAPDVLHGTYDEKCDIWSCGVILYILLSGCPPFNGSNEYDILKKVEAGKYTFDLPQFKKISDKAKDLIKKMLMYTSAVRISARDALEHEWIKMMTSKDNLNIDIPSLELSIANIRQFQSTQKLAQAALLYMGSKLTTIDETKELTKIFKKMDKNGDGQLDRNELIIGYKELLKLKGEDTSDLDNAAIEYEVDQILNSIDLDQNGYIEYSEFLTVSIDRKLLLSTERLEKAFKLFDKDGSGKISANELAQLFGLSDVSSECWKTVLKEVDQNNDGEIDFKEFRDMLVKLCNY

Chain of L-lactate dehydrogenase (Plasmodium falciparum (isolate CDC / Honduras)) (Q27743 whole entry, looked up): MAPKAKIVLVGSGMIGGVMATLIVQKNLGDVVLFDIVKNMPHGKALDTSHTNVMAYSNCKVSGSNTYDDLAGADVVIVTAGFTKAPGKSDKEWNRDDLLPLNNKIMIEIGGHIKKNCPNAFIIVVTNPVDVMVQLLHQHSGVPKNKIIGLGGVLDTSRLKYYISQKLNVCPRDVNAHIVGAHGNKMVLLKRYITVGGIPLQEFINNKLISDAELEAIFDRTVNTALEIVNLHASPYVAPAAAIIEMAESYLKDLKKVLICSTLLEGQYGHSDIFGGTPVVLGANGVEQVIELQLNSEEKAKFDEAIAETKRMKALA
Chain of Calcium-dependent protein kinase 1 (Plasmodium falciparum (isolate 3D7)) (P62344 whole entry, looked up): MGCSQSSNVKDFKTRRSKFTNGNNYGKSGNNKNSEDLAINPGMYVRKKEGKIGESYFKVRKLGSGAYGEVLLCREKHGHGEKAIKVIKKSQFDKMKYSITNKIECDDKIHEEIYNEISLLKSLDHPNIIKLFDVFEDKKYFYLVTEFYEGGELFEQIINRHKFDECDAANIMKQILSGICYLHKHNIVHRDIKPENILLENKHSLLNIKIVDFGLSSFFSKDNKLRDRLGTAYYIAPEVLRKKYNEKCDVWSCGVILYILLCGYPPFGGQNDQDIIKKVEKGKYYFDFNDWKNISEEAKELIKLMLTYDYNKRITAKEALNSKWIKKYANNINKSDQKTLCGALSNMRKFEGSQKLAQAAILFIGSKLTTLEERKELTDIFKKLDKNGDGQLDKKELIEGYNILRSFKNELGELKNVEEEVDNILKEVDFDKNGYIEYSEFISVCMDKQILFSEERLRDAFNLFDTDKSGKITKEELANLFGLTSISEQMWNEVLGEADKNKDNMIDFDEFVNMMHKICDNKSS
Chain of Plasmodium falciparum protein kinase 6 (PK6, PF3D7_1337100) (Q8IDW1 1-305): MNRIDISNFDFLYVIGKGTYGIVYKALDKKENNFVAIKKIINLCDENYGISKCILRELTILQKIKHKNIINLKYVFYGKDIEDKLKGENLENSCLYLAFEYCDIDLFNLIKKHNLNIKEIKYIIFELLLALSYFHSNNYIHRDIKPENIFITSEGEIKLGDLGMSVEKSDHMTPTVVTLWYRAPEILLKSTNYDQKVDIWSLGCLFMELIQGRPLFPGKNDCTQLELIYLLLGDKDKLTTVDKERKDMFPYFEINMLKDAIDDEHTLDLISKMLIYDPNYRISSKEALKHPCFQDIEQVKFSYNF
Chain of Protein kinase 7 (PK7), Plasmodium falciparum 3D7 (PF3D7_0213400) (Q7YTF7 1-343): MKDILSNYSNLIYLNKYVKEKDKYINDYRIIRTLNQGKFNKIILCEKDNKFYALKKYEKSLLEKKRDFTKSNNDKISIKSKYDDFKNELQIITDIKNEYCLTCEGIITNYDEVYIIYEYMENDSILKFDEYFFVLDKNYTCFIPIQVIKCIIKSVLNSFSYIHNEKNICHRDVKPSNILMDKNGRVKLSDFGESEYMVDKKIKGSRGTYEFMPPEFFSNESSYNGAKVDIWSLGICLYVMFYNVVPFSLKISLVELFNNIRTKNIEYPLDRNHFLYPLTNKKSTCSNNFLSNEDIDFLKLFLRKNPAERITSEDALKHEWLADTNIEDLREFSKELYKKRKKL

CCC1(CC)N=C(N)N=C(N)N1OCc1ccc(Cl)c(Cl)c1
inactive: growth inhibition [1] 49% | inhibition [2] 49% | inhibition [3] -1% | outcome [5] | outcome [6] | outcome [7] | outcome [8]
active: growth inhibition [4] 94%

COc1ccc(-c2cnc3[nH]cc(-c4ccc(C(=O)O)c(C)c4)c3c2)cn1
inactive: inhibition [2] 23% | inhibition [3] -5% | outcome [5] | outcome [6] | outcome [7] | outcome [8]
active: growth inhibition [1] 99% | growth inhibition [4] 99%

Cc1cc(NC(=O)N=C(N)N)ccc1Cl
inactive: growth inhibition [1] 15% | inhibition [2] 11% | inhibition [3] 2% | outcome [5] | outcome [6] | outcome [7] | outcome [8]
active: growth inhibition [4] 100%

CN1CCN(c2ccnc3ccc(NC(=O)Cc4ccc(Br)c5ccccc45)cc23)CC1
active: growth inhibition [1] 99% | growth inhibition [4] 96%
inactive: inhibition [2] 8% | inhibition [3] -3% | outcome [5] | outcome [6] | outcome [7] | outcome [8]

CCN(C(=O)CSc1cc(C)c2cc(C)cc(C)c2n1)C1CCS(=O)(=O)C1 (stereo not given)
active: growth inhibition [1] 82% | growth inhibition [4] 97%
inactive: inhibition [2] 5% | inhibition [3] -1% | outcome [5] | outcome [6] | outcome [7] | outcome [8]

CCC[C@@H](/C=N/N(C)C(=O)OC(C)(C)C)NC(=O)[C@H](CC(C)C)NC(=O)c1cc2cccc(OC)c2o1
active: growth inhibition [1] 61% | growth inhibition [4] 88%
inactive: inhibition [2] 5% | inhibition [3] 6% | outcome [5] | outcome [6] | outcome [7] | outcome [8]

O=C(Nc1ccsc1)Nc1cccc(-c2ccc(-c3nc4ccc(C(F)(F)F)cc4[nH]3)cc2)c1
active: growth inhibition [4] 99%
inactive: growth inhibition [1] 36% | inhibition [2] 45% | inhibition [3] -2% | outcome [5] | outcome [6] | outcome [7] | outcome [8]

COc1ccc(C)c(Nc2ccnc(Nc3ccc(-c4cnc[nH]4)cc3)n2)c1
active: growth inhibition [4] 97%
inactive: growth inhibition [1] 6% | inhibition [2] 40% | inhibition [3] -1% | outcome [5] | outcome [6] | outcome [7] | outcome [8]

Oc1ccc(CCNc2nc(NCc3cccc(OCc4cccc(F)c4)c3)nc(N3CCNCC3)n2)cc1
inactive: growth inhibition [1] -7% | inhibition [2] 27% | inhibition [3] -3% | outcome [5] | outcome [6] | outcome [7] | outcome [8]
active: growth inhibition [4] 86%

COc1ccc(-c2cncc3ccc(C(=O)NCCCn4ccnc4)nc23)cc1
inactive: inhibition [2] 28% | inhibition [3] -3% | outcome [5] | outcome [6] | outcome [7] | outcome [8]
active: growth inhibition [1] 99% | growth inhibition [4] 95%

COc1cc(OC)cc(C(=O)Nc2ccc(Nc3nc(C)cc(N(C)C)n3)cc2)c1
active: growth inhibition [1] 90% | growth inhibition [4] 100%
inactive: inhibition [2] 11% | inhibition [3] 1% | outcome [5] | outcome [6] | outcome [7] | outcome [8]

CC(C)CN(C)c1ncnc2c1nc(-c1cncc(C#N)c1)n2CCNCc1ccccc1
inactive: growth inhibition [1] 2% | inhibition [2] 4% | inhibition [3] 0% | outcome [5] | outcome [6] | outcome [7] | outcome [8]
active: growth inhibition [4] 86%

C=C1N(C)c2cc([N+](=O)[O-])c(N)cc2C1(C)C
active: growth inhibition [1] 83% | growth inhibition [4] 98%
inactive: inhibition [2] 22% | inhibition [3] -2% | outcome [5] | outcome [6] | outcome [7] | outcome [8]

O=C(N[C@@H](Cc1ccccc1)C(=O)NCc1cccc(C(F)(F)F)c1)c1ccc(O)c(-c2ccc(Cl)c(Cl)c2)c1
active: growth inhibition [1] 97% | growth inhibition [4] 96%
inactive: inhibition [2] -13% | inhibition [3] -1% | outcome [5] | outcome [6] | outcome [7] | outcome [8]

CC(C)CNCc1ccc(-c2ccc(CN(CCCN3CCN(C)CC3)C(=O)CCC3CCCC3)cc2)cc1
active: growth inhibition [1] 87% | inhibition [2] 50% | growth inhibition [4] 96%
inactive: inhibition [3] 5% | outcome [5] | outcome [6] | outcome [7] | outcome [8]

O=C(NCC1CCC(C(=O)NCCc2ccc(Cl)c(Cl)c2)CC1)c1ccc(O)c(-c2ccc(Cl)c(Cl)c2)c1 (stereo not given)
active: growth inhibition [4] 94%
inactive: growth inhibition [1] 12% | inhibition [2] -5% | inhibition [3] -1% | outcome [5] | outcome [6] | outcome [7] | outcome [8]

COc1ccc(CNCc2ccc(F)cc2)cc1-c1ccc(S(=O)(=O)NCCN2CCCC2)c(C)c1
inactive: inhibition [3] -2% | outcome [5] | outcome [6] | outcome [7] | outcome [8]
active: growth inhibition [1] 56% | inhibition [2] 55% | growth inhibition [4] 98%

COC(=O)CCCCOc1cc(Cc2cnc(N)nc2N)cc(OC)c1OC
active: growth inhibition [4] 97%
inactive: growth inhibition [1] -1% | inhibition [2] -10% | inhibition [3] -3% | outcome [5] | outcome [6] | outcome [7] | outcome [8]

CC(=O)Nc1ccc(OCCN(Cc2ccccc2OC(F)(F)F)c2ccc(C(F)(F)F)c(C#N)c2)c(Cl)c1
active: growth inhibition [1] 96% | growth inhibition [4] 96%
inactive: inhibition [2] 8% | inhibition [3] 5% | outcome [5] | outcome [6] | outcome [7] | outcome [8]

COc1ccc2nccc(NC(=O)C3(O)CCC(NCc4ncc5c(c4Cl)OCCO5)CC3)c2n1 (stereo not given)
inactive: inhibition [2] 21% | inhibition [3] -1% | outcome [5] | outcome [6] | outcome [7] | outcome [8]
active: growth inhibition [1] 59% | growth inhibition [4] 83%

NC(=O)c1ccccc1OCC(=O)Nc1cccc(-c2cccc(-c3nc4ccccc4[nH]3)c2)c1
inactive: growth inhibition [1] 46% | inhibition [2] 23% | inhibition [3] 3% | outcome [5] | outcome [6] | outcome [7] | outcome [8]
active: growth inhibition [4] 88%

O=S(=O)(NCCN1CCCC1)c1ccc(-c2cccc(CNC3Cc4ccccc4C3)c2)cc1F
inactive: inhibition [2] 41% | inhibition [3] -1% | outcome [5] | outcome [6] | outcome [7] | outcome [8]
active: growth inhibition [1] 62% | growth inhibition [4] 98%

CCOC(=O)c1c(C)noc1Nc1ccc(OC)cc1
active: growth inhibition [4] 99%
inactive: growth inhibition [1] -6% | inhibition [2] -1% | inhibition [3] -6% | outcome [5] | outcome [6] | outcome [7] | outcome [8]

Cc1cc(N[C@@H](CC(C)C)C(=O)NCc2cccc(F)c2)nc(NCCc2ccccc2)n1
inactive: growth inhibition [1] 33% | inhibition [2] 6% | inhibition [3] -1% | outcome [5] | outcome [6] | outcome [7] | outcome [8]
active: growth inhibition [4] 88%

CN1CCN(CCNc2c3ccccc3nc3ccc4ccccc4c23)CC1
active: growth inhibition [1] 99% | growth inhibition [4] 99%
inactive: inhibition [2] 22% | inhibition [3] -6% | outcome [5] | outcome [6] | outcome [7] | outcome [8]

Fc1cc(Cl)ccc1Nc1ccnc2cc(-c3ccc(CN4CCOCC4)o3)ccc12
active: growth inhibition [1] 98% | growth inhibition [4] 99%
inactive: inhibition [2] 33% | inhibition [3] 0% | outcome [5] | outcome [6] | outcome [7] | outcome [8]

COc1ccc2nc(C)cc(NN=Cc3ccccc3F)c2c1
inactive: inhibition [2] 3% | inhibition [3] -4% | outcome [5] | outcome [6] | outcome [7] | outcome [8]
active: growth inhibition [1] 100% | growth inhibition [4] 100%

O=C1COC(c2ccccc2)(c2ccccc2)CN1CC1CCN(Cc2ccc(O)cc2Cl)C1 (stereo not given)
active: growth inhibition [1] 81% | inhibition [2] 53% | growth inhibition [4] 85%
inactive: inhibition [3] 2% | outcome [5] | outcome [6] | outcome [7] | outcome [8]

Cc1cccc2[nH]c(-c3cccc(-c4ccc(NC(=O)Nc5ccc6c(c5)OCO6)cc4)c3)nc12
active: growth inhibition [1] 86% | inhibition [2] 80% | growth inhibition [4] 101%
inactive: inhibition [3] -3% | outcome [5] | outcome [6] | outcome [7] | outcome [8]

O=C(Nc1ccc(OC2CCN(Cc3ccc(F)cc3)CC2)c(Cl)c1)c1ccc(F)cc1
active: growth inhibition [1] 95% | growth inhibition [4] 97%
inactive: inhibition [2] 37% | inhibition [3] -1% | outcome [5] | outcome [6] | outcome [7] | outcome [8]

CNc1nc(Nc2ccccc2C)nc2ccccc12
active: growth inhibition [1] 81% | growth inhibition [4] 101%
inactive: inhibition [2] 17% | inhibition [3] -1% | outcome [5] | outcome [6] | outcome [7] | outcome [8]

CC1CCN(CCCNc2ccc(C(=O)Nc3ccc(C(F)(F)F)cc3)cc2[N+](=O)[O-])CC1
inactive: inhibition [3] -3% | outcome [5] | outcome [6] | outcome [7] | outcome [8]
active: growth inhibition [1] 100% | inhibition [2] 62% | growth inhibition [4] 101%

CCc1cccc2c(C#N)cn(CC(=O)Nc3ccc(OC)cc3)c12
inactive: inhibition [2] -13% | inhibition [3] -3% | outcome [5] | outcome [6] | outcome [7] | outcome [8]
active: growth inhibition [1] 76% | growth inhibition [4] 97%

Cc1c(Cn2ncc(N3C[C@@H](C)N[C@@H](C)C3)c(Cl)c2=O)cccc1NC(=O)Nc1ccc(-c2ccccc2)cc1
inactive: growth inhibition [1] 35% | inhibition [3] -6% | outcome [5] | outcome [6] | outcome [7] | outcome [8]
active: inhibition [2] 97% | growth inhibition [4] 97%

CC(CN1CCN(C)CC1)C(=O)Nc1ccc(-c2ccc(-c3nc4ccccc4[nH]3)s2)cc1 (stereo not given)
inactive: inhibition [2] 5% | inhibition [3] 4% | outcome [5] | outcome [6] | outcome [7] | outcome [8]
active: growth inhibition [1] 79% | growth inhibition [4] 100%

O=C(NC1CCCCC1)N(CCCn1ccnc1)Cc1csc(-c2ccc(CNCc3ccccc3)cc2)n1
inactive: growth inhibition [1] 48% | inhibition [2] 5% | inhibition [3] 0% | outcome [5] | outcome [6] | outcome [7] | outcome [8]
active: growth inhibition [4] 97%

COc1ccc2nccc([C@@H](O)CN3CCC(NCc4ccc5c(c4)NC(=O)CO5)CC3)c2c1
inactive: growth inhibition [1] 6% | inhibition [2] 1% | inhibition [3] 5% | outcome [5] | outcome [6] | outcome [7] | outcome [8]
active: growth inhibition [4] 99%

Cc1ccc(-c2nc(NC(=O)Nc3ccc(C(F)(F)F)cc3)sc2C)cc1Cl
inactive: inhibition [2] 29% | inhibition [3] -5% | outcome [5] | outcome [6] | outcome [7] | outcome [8]
active: growth inhibition [1] 86% | growth inhibition [4] 99%

O=S(=O)(NCCN1CCCC1)c1cccc(-c2cccc(CNCc3ccccc3)c2)c1
active: growth inhibition [1] 73% | growth inhibition [4] 97%
inactive: inhibition [2] 32% | inhibition [3] -7% | outcome [5] | outcome [6] | outcome [7] | outcome [8]

CS(=O)(=O)CCNCc1cccc(-c2cc3c(Nc4ccc5c(cnn5Cc5ccccc5)c4)ncnc3s2)c1
active: growth inhibition [1] 101% | growth inhibition [4] 101%
inactive: inhibition [2] 36% | inhibition [3] 2% | outcome [5] | outcome [6] | outcome [7] | outcome [8]
